# Hits are enriched below; roughly 2.2% of the tested compounds scored in any of these assays.
# ATXN viability: viability counter-screen for ATXN expression inhibitors. S2 cells (HEK-293 line with an ATXN2-luciferase reporter) viability, CellTiter-Fluor protease fluorescence, 24 h. Potency, µM (doses to about 56.7 µM), actives largely listed as cytotoxic. 400,000 compounds, 0.49% hits. AID 651635; note: potency is the fitted concentration of half-maximal effect; nearly all actives have a fitted effect of over 40% in size
# ATXN2 expr inh: ATXN2 expression inhibition; HEK-293 ATXN2-luciferase reporter, luminescence, 24 h; Potency, µM (titrated, usually from 57 µM), without a hit: at the highest dose activity change, negative = inhibition, most hits filed as inhibitors; 360,000 compounds, 0.72% hits; note: potency is the fitted concentration of half-maximal effect; % is set by controls: 0 for no effect and ±100 for the full control effect; nearly all actives have a fitted effect of over 55% in size
#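 qHTS (up to 57 uM final) was run with 24 h compound exposure of reporter cells at 37 °C. Each well was multiplexed: SteadyGlo luminescence measured ATXN2-luciferase expression after a fluorogenic Gly-Phe-AFC viability readout (25 uM final).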
# LDHA block: inhibitors of human lactate dehydrogenase A; purified LDHA, NADH/diaphorase-resazurin fluorescence; stronger effect = lower value; activity change, % (values are at about 110 or 230 µM); 480,000 compounds, 0.15% hits; AID 1347041; in the data active = activity change below about -30%; inconclusive = mostly about -25% to -30%;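 note: plate controls were DMSO wells for no effect and wells without enzyme for full effect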
#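 Human LDH5 (2 nM) was incubated with 0.06 mM NADH and 0.2 mM pyruvate for 5 min at room temperature in Tris pH 7.4. Remaining NADH was coupled through diaphorase/resazurin, and resorufin fluorescence was read at 0 and 20 min.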
# HepG2 tox-1: HepG2 cytotoxicity, counter-screen for TGF-b inhibitors | HepG2 CAGA-GFP viability, ATP luminescence, 18 h | Potency, µM (titrated, usually from 46.1 µM), for inactives: top-dose activity change, negative = cytotoxicity, most hits filed as cytotoxic | 410,000 compounds, 0.76% hits | AID 588856; note: potency is the fitted concentration of half-maximal effect
#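 CellTiter-Glo luminescence gave cytotoxicity after 18 hours at 37 degrees C. The cells were HepG2 CAGA-GFP in 1% FBS DMEM, stimulated with 500 pg/mL TGF-beta after compound addition. %Activity was normalised to no-cell wells (complete cell-killing) and DMSO (no toxicity), and curves were fitted and classified.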
# TGFb inhibitor: TGF-b pathway inhibition; HepG2 CAGA-GFP TGF-b/SMAD3 reporter, GFP fluorescence, 18 h; TGF-beta stimulated, 500 pg/mL final; Potency, µM (highest dose often 46.1 µM), for inactives: top-dose activity, negative = inhibition, most hits filed as inhibitors; 410,000 compounds, 1.2% hits; note: potency is the fitted concentration of half-maximal effect; % is set by controls: 0 for no effect and ±100 for the full control effect; nearly all actives have a fitted effect of over 65% in size
#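 HEPG2 CAGA-GFP, 1000 cells/well; 2 h settle, 37 C; cpd via pin tool; TGF-b 500 pg/mL final; 18 h, 37 C; GFP imaging ex488/em500-530; %Activity normalised to -TGF-b and +DMSO controls; CRC fit, curve class.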
# mIDH1 inhibitor: blocks human mutant IDH1 R132H enzyme. O75874. IDH1-R132H enzyme, NADPH consumption, diaphorase/resazurin fluorescence. Potency, µM (doses to about 76.6 µM), inactives show at the highest dose activity change, negative = inhibition, most hits filed as inhibitors. 390,000 compounds, 0.093% hits. AID 602179; note: potency is the fitted concentration of half-maximal effect; % is set by controls: 0 for no effect and ±100 for the full control effect; nearly all actives have a fitted effect of over 65% in size
# Target sequence (O75874 whole entry R132H, stated change not applied): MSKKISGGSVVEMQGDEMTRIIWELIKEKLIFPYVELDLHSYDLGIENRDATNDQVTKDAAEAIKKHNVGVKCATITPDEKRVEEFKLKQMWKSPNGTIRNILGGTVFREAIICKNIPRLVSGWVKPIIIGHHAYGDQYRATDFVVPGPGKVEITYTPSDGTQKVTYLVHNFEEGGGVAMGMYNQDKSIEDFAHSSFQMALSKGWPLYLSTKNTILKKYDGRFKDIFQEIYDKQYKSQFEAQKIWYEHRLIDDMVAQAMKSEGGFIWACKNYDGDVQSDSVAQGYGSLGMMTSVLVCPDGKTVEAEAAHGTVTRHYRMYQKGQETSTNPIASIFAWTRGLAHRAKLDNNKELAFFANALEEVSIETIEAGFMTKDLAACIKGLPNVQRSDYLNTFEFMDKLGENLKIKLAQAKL
#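 IDH1-R132H (0.5 ug/mL dispensed) in pH 7.5 Tris buffer was preincubated 30 min with compound, then given a substrate mix of 0.016 mM NADPH and 2 mM alpha-KG for 80 min at room temperature; remaining NADPH was read by diaphorase/resazurin fluorescence.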
# TGFb CAGA inh: confirmation of TGF-b signaling inhibitors in HepG2 reporter cells; Potency, µM (doses to about 46.1 µM), for the others: at the highest dose activity, negative = inhibition, actives largely listed as inhibitors; 1,600 compounds, 63% hits; shares compounds with TGFb inhibitor; HepG2 CAGA-GFP TGF-b reporter, GFP fluorescence, 18 h; cells stimulated with TGF-beta, 500 pg/mL; note: potency is the fitted concentration of half-maximal effect; % is set by controls: 0 for no effect and ±100 for the full control effect; nearly all actives have a fitted effect of over 65% in size
# HepG2 tox-2: counter-screen for TGF-b inhibitors: cytotoxicity in HepG2 cells. Potency, µM (titrated, usually from 46.1 µM), for inactives: at the top dose activity, negative = cytotoxicity, usual class: inhibitors. shares compounds with TGFb inhibitor. 1,600 compounds, 27% hits. AID 720535. HepG2 CAGA-GFP viability, ATP luminescence, 18 h; cells stimulated with TGF-beta, 500 pg/mL; note: potency is the fitted concentration of half-maximal effect; % is set by controls: 0 for no effect and ±100 for the full control effect; nearly all actives have a fitted effect of over 70% in size
# CCL64 TGFb inh: blocks TGF-b signaling in CCL64 reporter cells. Potency, µM (top dose mostly 46.1 µM), for the others: at the highest dose activity, negative = inhibition, usual class: inhibitors. CCL64 CAGA-GFP reporter, TGF-b stimulated, GFP fluorescence, 18 h. shares compounds with TGFb inhibitor. 1,600 compounds, 41% hits; note: potency is the fitted concentration of half-maximal effect; nearly all actives have a fitted effect of over 65% in size
# TGFb COP inh: TGF-b inhibition validated with COP promoter. shares compounds with TGFb inhibitor. HepG2 COP-GFP TGF-b reporter, GFP fluorescence, 18 h; cells stimulated by added recombinant TGF-beta. Potency, µM (top dose mostly 46.1 µM), inactives show at the highest dose activity, negative = inhibition, usual class: inhibitors. 1,600 compounds, 3% hits. AID 720537; note: potency is the fitted concentration of half-maximal effect; nearly all actives have a fitted effect of over 70% in size
# * hit, by the source's call; i = inactive; ? = inconclusive; · = no result given. Unless noted, calls come from the whole dose curve; as a rule, active = well fitted curve in the direction sought with a large enough effect; inconclusive = small, poorly fitted or top-dose-only effect, or another doubt; inactive = no such curve, though single readings can be large; an effect the other way counts as inactive or inconclusive.
SMILES,ATXN viability,ATXN2 expr inh,LDHA block,HepG2 tox-1,TGFb inhibitor,mIDH1 inhibitor,TGFb CAGA inh,HepG2 tox-2,CCL64 TGFb inh,TGFb COP inh
COc1ccc(C[C@H](N)C(=O)N[C@H]2[C@@H](O)[C@H](n3cnc4c(N(C)C)ncnc43)O[C@@H]2CO)cc1,0.71µM*,0.4µM*,-11,-80%,3.2µM*,-4%,5.2µM*,2.1µM*,2.9µM*,?
COc1ccc(C)cc1S(=O)(=O)N(CC(=O)NCc1ccc(Cl)cc1)Cc1ccccc1,i,0%,2,-1%,13µM*,5%,?,?,?,43%
COc1cccc(CC(NC(C)=O)C(=O)NC2CCN(c3nnnn3-c3ccccc3)CC2)c1 (configuration not stated),i,6%,3,-2%,-6%,-1%,·,·,·,·
CC(=O)c1cccc(S(=O)(=O)N2CCN(c3nc(-c4cccs4)nc4ccccc34)CC2)c1,·,·,-2,-2%,10%,·,·,·,·,·
Cc1ccc(OCCN(C)C(=O)C2CCC(=O)N(Cc3ccccc3F)C2)cc1 (configuration not stated),i,-5%,1,-25%,-10%,4%,·,·,·,·
CCOCCCNC(=O)C(NC(=O)c1ccc(NC(C)=O)cc1)c1ccccc1 (configuration not stated),i,4%,-9,-18%,?,6%,·,·,·,·
CC(=O)Nc1ncc(Cc2cc(Cl)ccc2Cl)s1,i,·,-2,1%,?,5%,?,2%,0%,17%
c1ccc(COc2ccc(CNCc3cccs3)cc2)cc1,i,-8%,8,-57%,-10%,-1%,·,·,·,·
O=C(O)c1ccc(COc2ccc(CO)cc2Cl)cc1,i,5%,-5,-5%,0%,-3%,·,·,·,·
Cc1nn(-c2cccc(Cl)c2)c2nc(C(F)(F)F)[nH]c(=O)c12,?,?,-8,-21%,11µM*,0%,6.5µM*,8.2µM*,2.9µM*,36%
COc1cc(C(=O)NCC(c2ccc(F)cc2)N2CCOCC2)ccc1OCc1ccccc1Cl (configuration not stated),i,-9%,-3,-16%,20µM*,-12%,?,?,?,68%
COc1ccc(C(=O)Nc2ccc(C)c(S(=O)(=O)N3CCOCC3)c2)cc1S(=O)(=O)N1CCCC1,i,-19%,-6,-7%,11µM*,-4%,?,2%,?,2%
CCOC(=O)c1[nH]c2c(c1C)C(=O)CC(c1ccco1)C2 (configuration not stated),?,-17%,2,4%,?,14%,7.3µM*,9%,2.1µM*,?
CC(=O)Oc1ccccc1C(=O)C=Cc1cccc([N+](=O)[O-])c1,·,?,-7,-31%,7.1µM*,2%,10µM*,?,5.8µM*,?
COc1ccc(-c2cccc(-c3cc(=O)oc4cc(OC)cc(OC)c34)c2)cc1,i,6%,-1,3%,1.4µM*,5%,1.6µM*,-1%,1.5µM*,-25%
C=CCn1c(C)cc(C(=O)CSc2nnc(C3CC3)n2C2CC2)c1C,i,16%,-9,1%,8%,12%,·,·,·,·
O=C(/C=C/c1cccc([N+](=O)[O-])c1)c1cccs1,?,?,-9,-37%,8.9µM*,3%,12µM*,18µM*,5.8µM*,23%
Cc1nnc(SCC(=O)Nc2ccc(F)cc2F)n(N)c1=O,i,7%,-2,17%,1%,9%,·,·,·,·
O=C(NCC(O)c1ccc([N+](=O)[O-])cc1)Nc1ccccc1 (configuration not stated),i,7%,2,-1%,4%,-1%,·,·,·,·
Cc1ccc(C(=O)c2c3ccc([N+](=O)[O-])cc3[n+]([O-])n2CCCC(N)=O)cc1,?,?,6,-22%,?,9%,·,·,·,·
COc1ccc(CNC(=O)[C@@H]2CC=C[C@@H]3CCN(Cc4ccc(Cl)c(Cl)c4)C(=O)[C@@H]32)cc1,?,?,-2,-13%,16µM*,4%,21µM*,?,?,30%
COc1cc(Cl)c(C)cc1NC(=O)CSc1nnc(-c2ccccn2)n1Cc1ccco1,i,-20%,-10,-17%,2%,5%,·,·,·,·
CC(=O)Nc1ccc(S(=O)(=O)N2CCN(CC(O)COc3ccc4ccccc4c3)CC2)cc1 (configuration not stated),?,?,4,-18%,?,12%,26µM*,-29%,-3%,7%
CS(=O)(=O)c1ncc(Cl)c(C(=O)Nc2c(C(=O)Nc3ccccc3)oc3ccccc23)n1,i,1%,0,7%,19%,18%,·,·,·,·
CCN(CC)S(=O)(=O)c1ccc(-c2nc(C#N)c(N3CCN(c4ccccc4)CC3)o2)cc1,·,·,-13,·,·,·,·,·,·,·
COc1cc(/C=C(\C#N)c2nc3ccccc3[nH]2)cc(Br)c1OCc1ccccc1,·,?,-2,-29%,11µM*,4%,?,?,-19%,22%
CCCCNS(=O)(=O)CCNCCc1ccccc1,i,6%,-3,-1%,3%,7%,·,·,·,·
CCOC(=O)c1cc(-c2ccccc2)n(CCC(=O)Nc2cc(C)cc(C)c2)c1C,·,·,1,-23%,?,0%,·,·,·,·
O=C(COc1ccc(F)cc1Br)NCC1(N2CCOCC2)CCCCC1,i,-21%,-11,-21%,?,-3%,·,·,·,·
CC(Nn1cnnc1)c1cc(Cl)ccc1O (configuration not stated),i,3%,-3,8%,17%,19%,·,·,·,·
